Assay outcomes deposited in PubChem BioAssay by National Center for Advancing Translational Sciences (NCATS).
In the library only some 2.4% were active in any assay of this set; here they are far more common.
D2 PAM-1 – positive allosteric modulators of human D2 dopamine receptor; P14416; 360,000 tested, 0.23% active; DiscoveRx D2 beta-arrestin cells, luminescence, 90 min; 100% = 57 uM dopamine signal; potentiation, % (test concentration not listed); in the data active means potentiation above about 50%
Target sequence (P14416 whole entry, looked up): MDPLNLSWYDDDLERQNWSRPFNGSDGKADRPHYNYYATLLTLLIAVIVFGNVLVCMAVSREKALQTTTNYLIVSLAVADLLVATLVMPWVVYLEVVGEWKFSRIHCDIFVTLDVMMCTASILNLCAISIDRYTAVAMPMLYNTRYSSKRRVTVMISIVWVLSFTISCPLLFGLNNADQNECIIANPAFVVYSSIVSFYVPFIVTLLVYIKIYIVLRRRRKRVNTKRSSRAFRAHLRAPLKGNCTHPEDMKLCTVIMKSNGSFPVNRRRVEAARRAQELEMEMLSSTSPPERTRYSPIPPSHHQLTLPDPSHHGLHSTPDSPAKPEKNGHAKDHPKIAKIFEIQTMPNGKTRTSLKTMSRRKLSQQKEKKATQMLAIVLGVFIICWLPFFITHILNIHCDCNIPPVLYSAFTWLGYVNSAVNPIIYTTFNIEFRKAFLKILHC
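PathHunter beta-arrestin assay in DiscoveRx D2 cells. Compounds were added with an EC20 of dopamine (50 nM final) for 90 min at 37 deg C. Luminescence was read 1 h after detection reagent, with 57 uM dopamine as the EC100 control.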
D2 ag-1 – activates the human D2 dopamine receptor | P14416 | HEK293 T-REx D2 cells, calcium flux agonist mode | activation, % at 2 µM | 340,000 tested, 0.53% active | AID 485358;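 active means activation over 3 SD above normal in the single-dose calcium agonist read, cut at about 30% in these data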
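Calcium-flux readout, 1 cycle/sec over 180 s following compound pin transfer, in inducible HEK293 Trex D2 cells (force-coupled); dopamine controls included. Positive calcium responses during this window marked compounds as potential agonists.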
D2 antag – D2 dopamine receptor (human) antagonism. P14416. HEK293 TREx D2 cells, calcium flux, dopamine EC80. inhibition, % at 10 µM. 340,000 tested, 2% active. AID 485344; in the data active means inhibition above about 30%; inactive means below that, where a call was filed
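In this primary screen, negative modulation is detected by tracking calcium flux after an EC80 dopamine challenge in inducible HEK293 T-REx D2 cells preexposed to test compound for 180 s.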
D2 PAM-2 – D2 dopamine receptor (human) potentiation | HEK293 T-REx D2, calcium flux, EC20 dopamine potentiation | potentiation, % at 10 µM | 340,000 tested, 0.34% active | AID 485347;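 active means potentiation over 3 SD above the plate norm, cut at about 30% in these data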
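Tetracycline-induced Hek293 Trex D2 cells, force-coupled to calcium, loaded with no-wash calcium dye. Compound added with 180 s kinetic read for agonism, then EC20 dopamine and a further 180 s read for potentiation.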
D2 ag-2 – activates the human D2 dopamine receptor; DiscoveRx PathHunter D2 beta-arrestin, luminescence, 90 min; 100% = 57 uM dopamine signal; P14416; 360,000 tested, 0.084% active; activation, % (test concentration not listed); in the data active means activation above about 40%
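Agonist mode: compounds alone added to overnight-plated D2 PathHunter cells for 90 min at 37 C, with 57 uM final dopamine (EC100) defining full response. Beta-arrestin recruitment detected by chemiluminescent reagent, read after 1 h at ambient temperature.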
Of the large screens only hits and unclear results are named; the others gave an inactive call; ! = not active in a repeat.

COc1ccc(CN(Cc2ccco2)C(=O)COc2ccccc2OC)cc1	none (no result: D2 PAM-1, D2 antag, D2 ag-2)
O=C(Nc1ccc(S(=O)(=O)N2CCCC2)cc1)c1ccc(CN2CCOCC2)cc1	none
CCC(=O)N(Cc1ccco1)Cc1cc2cccc(C)c2n2nnnc12	D2 antag 34
CN(C)CCOC(c1ccc(Cl)cc1)c1ccccn1 (stereo not given)	D2 ag-2 98!
COc1ccc(/C=N/Nc2nnc(C)n2N)cc1OC	D2 PAM-1 56.7, D2 ag-2 inconclusive
COc1ccc(-c2ccc3c(c2)S(=O)(=O)c2cccc(C(=O)N4CCN(C5CCCCC5)CC4)c2C3=O)cc1OC	D2 PAM-1 118, D2 ag-2 inconclusive (no result: D2 ag-1, D2 antag, D2 PAM-2)
CN1CCN(CCCC(=O)c2ccc(F)cc2)CC1	none
Clc1ccc(Cl)c(OCCCCN2CCCCC2)c1	D2 antag 86
C[C@H](NC(=O)c1ccccc1)C(=O)N1CCN(c2ccccc2)CC1	D2 antag 30.4
CN(Cc1ccccc1)c1nc2c(S(=O)(=O)c3cccc(Cl)c3)nnn2c2ccsc12	none (no result: D2 PAM-1, D2 antag, D2 ag-2)
CN1CCCC(CC2Oc3ccccc3Sc3ccccc32)C1 (stereo not given)	D2 antag 95.7
COC(=O)c1ccccc1NC(=O)CSc1nnc2cc(C)c3cc(C)cc(C)c3n12	none (no result: D2 PAM-1, D2 antag, D2 ag-2)
Cc1c(C)c2cc(Cl)c(O)c(CN(C)C)c2oc1=O	D2 antag 35.2
CCOc1ccc(NC(=O)c2c(NC(=O)Cc3ccccc3)sc3c2CCCC3)cc1	none (no result: D2 PAM-1, D2 antag, D2 ag-2)
COC(=O)c1cc(NC(=O)c2cccc(Cl)c2)c(=O)oc1/C=C/Nc1cc(C)cc(C)c1	D2 ag-1 41.2 (no result: D2 PAM-1, D2 ag-2)
Cc1ccc(S(=O)(=O)NCCSc2ncccn2)cc1	D2 antag 86
CN(C(=O)c1cccnc1)c1nnc(-c2ccccn2)s1	none
Cc1ccc(N=Cc2c(O)c3ccccc3n(C)c2=O)cc1	none
O=C(Nc1cc(-c2ccccc2)cs1)c1ccco1	D2 antag 31.3
CCc1cc(=O)n2c([nH]c3ccccc32)c1C#N	none (no result: D2 ag-1)
COc1ccc(-c2[nH]ncc2CN2CCC(C(=O)c3ccc(F)cc3)CC2)cc1	D2 antag 83
Cc1cccc(CSc2cn(CC(=O)N3CCOCC3)c3ccccc23)c1	D2 antag 35
O=C(Nc1cccc(Cl)c1)NC1CC2CCC(C1)N2Cc1cccs1 (stereo not given)	D2 antag 73.4
CCCCn1c(N)c(N(CCOC)C(=O)COc2ccc(C(C)=O)cc2)c(=O)[nH]c1=O	none
O=C1C=C(Nc2cccnc2)c2ccccc2C1=O	D2 PAM-1 57.8 (no result: D2 ag-1, D2 antag, D2 PAM-2)
CCOc1ccc(C(=O)NCCc2csc(-c3ccc(C(F)(F)F)cc3)n2)cc1OCC	none (no result: D2 PAM-1, D2 antag, D2 ag-2)
CCN(CC)c1ccc2cc(C(=O)Nc3ccccn3)c(=O)oc2c1	D2 ag-1 39
Cc1cc(C)cc(NS(=O)(=O)c2ccc(-c3cc(C)no3)cc2)c1	none (no result: D2 PAM-1, D2 antag, D2 PAM-2, D2 ag-2)
Cc1cccc(C(=O)Nc2ccc(O)c3c(=O)cc(-c4ccccc4Cl)oc23)c1	D2 antag 30.9
COc1ccc(C(NC(=O)CNC(C)=O)C(=O)Nc2ccc(C(C)C)cc2)cc1 (stereo not given)	D2 antag 37
O=C(Nc1ncccn1)c1cc([N+](=O)[O-])cc([N+](=O)[O-])c1	D2 PAM-1 54
CCOc1ccc(-c2cc(C(=O)NCc3ccccc3Cl)c3ccccc3n2)cc1	none (no result: D2 PAM-1, D2 antag, D2 PAM-2, D2 ag-2)
COc1ccc(NC(=O)C2CCCO2)cc1Cl (stereo not given)	D2 antag 31
COc1ccc(-c2nc(CN3CCN(c4ccccc4OC)CC3)c(C)o2)cc1	D2 antag 99
CCCN(CCC)CCCNC(=O)c1sc2nc3n(c(=O)c2c1C)CCC3	none (no result: D2 PAM-1, D2 antag, D2 ag-2)
CC(C)(C)C(=O)n1nc(-c2ccccc2)oc1=O	D2 antag 30.5
O=C(CSc1nnc(-c2ccccc2)n1CC1CCCO1)N1CCCC1 (stereo not given)	D2 PAM-2 32.2
COc1ccccc1NC(=O)CSc1nc2ccccc2nc1N1CC(C)OC(C)C1 (stereo not given)	none
CCOc1ccc2c(c1)NC(c1cccs1)=NC(c1ccc(F)cc1)=N2	none (no result: D2 PAM-1, D2 antag, D2 ag-2)
Cc1cc(C)cc(OCC(O)CN2CCN(Cc3ccc4c(c3)OCO4)CC2)c1 (stereo not given)	none
COc1ccccc1CN1CCN(Cc2nc(-c3ccc(C)cc3)oc2C)CC1	none
C=C1C(=O)C=C[C@]2(C)C[C@@H]3OC(=O)[C@](C)(O)[C@H]3C[C@@H]12	D2 antag 36.7
CN1CCN(c2ccccc2NC(=O)COc2ccccc2)CC1	none
O=[N+]([O-])c1ccc(/C=N/NC(=S)Nc2ccc(Cl)cc2Cl)s1	D2 antag 45
COc1ccc2c(c1)CCC1C2=NN(/C(C)=C\C(C)=O)C1c1ccc(F)cc1 (stereo not given)	D2 ag-2 inconclusive
Cc1cc(NC(=O)CN2C(=O)C(C)(C)c3ccccc32)ccc1Br	none (no result: D2 PAM-1, D2 antag, D2 ag-2)
CCOc1ccc(N/C=C/C(=O)c2ccc(OC)cc2)cc1	none
COc1ccc(N2CCN(C(c3ccccc3)c3sc4nc(-c5ccco5)nn4c3O)CC2)cc1 (stereo not given)	none (no result: D2 PAM-1, D2 antag, D2 PAM-2, D2 ag-2)
CCN(C(=O)c1c(OC)cccc1OC)c1nnc(-c2cccnc2)s1	D2 PAM-2 52
COc1ccc(-c2nc(CSCC(=O)N3CCN(C)CC3)c(C)o2)cc1OC	D2 antag 40
Cn1c(CCN2CCCCC2)nc2cc(NS(=O)(=O)c3ccc(F)cc3)ccc21	D2 antag 32
Cc1cc(OCC(=O)Nc2cnn(CCCC(=O)O)c2)ccc1[N+](=O)[O-]	none
COc1ccc(OC)c(C2C3=C(CCCC3=O)Nc3c2c(=O)n(C)c(=O)n3C)c1 (stereo not given)	D2 PAM-2 32
CN1CCN(c2oc(-c3ccccc3)nc2S(=O)(=O)c2ccc(Br)cc2)CC1	D2 antag 31
COc1ccc(C(C)(C)NC(=O)C2CCC(=O)N(CCCN3CCCC3=O)C2)cc1 (stereo not given)	D2 antag 33
Cc1cc(C)c(OCCCCN(C)Cc2ccccc2)c(C)c1	D2 antag 33
CCOC(=O)c1ccc(-c2ccc3[nH]c4ccccc4c(=O)c3c2)cc1F	D2 antag 30.9
COc1ccccc1C(=O)Nc1ccnn1C1CCN(Cc2cc(C)c(C)cc2C)CC1	D2 antag 53
N#CCCN(C(=O)COC(=O)CSc1ccc(Cl)cc1)c1ccccc1	none (no result: D2 ag-1, D2 antag, D2 PAM-2)
CCCCSCCCNC(=O)c1c[nH]c2ccc(S(=O)(=O)Nc3cccc(OC)c3)cc2c1=O	none (no result: D2 PAM-1, D2 antag, D2 ag-2)
N#Cc1c(N2CCN(C(=O)c3ccco3)CC2)nc(-c2ccccc2)c2c1CCCC2	D2 antag 32
O=C(c1ccc2c3c(cccc13)CC2)C1CCCN(C(=O)c2cc[n+]([O-])cc2)C1 (stereo not given)	none
COc1ccc(CN2CCN(C(c3ccc(F)cc3)c3ccc(F)cc3)CC2)c(OC)c1OC	none (no result: D2 ag-1, D2 antag, D2 PAM-2)
